Bioassay records: PubChem, Sanford-Burnham Center for Chemical Genomics
tim23-1 inh: growth inhibitors of tim23-1 mutant yeast, primary screen, luminescence, uHTS | 330,000 compounds, 1.3% hits | AID 463212, 2010 | S. cerevisiae tim23-1 growth, BacTiter-Glo luminescence, 24 h | inhibition, % at 20 µM;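 active means growth inhibition of the mutant yeast at or above 50%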;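 further: temperature-sensitive mutant grown at 25 °C; plate controls were DMSO-treated mutant yeast for no effect and medium wells lacking yeast for full effect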
NALP1 yeast inh: NALP1 inflammasome inhibitors in reconstituted yeast, colorimetric, S. cerevisiae, triplicate retest; S. cerevisiae NALP1/ASC/caspase-1 growth, X-gal OD620, 72 h; inhibition, % at 10 µM; 280,000 compounds, 0.61% hits; AID 2071, 2009; in the data active means inhibition mostly above about 24%, no sharp cut-off; inactive means mostly below about 32%
NLRP3 yeast inh: NALP3 inflammasome inhibitors in reconstituted yeast, primary screen, luminescence, uHTS | Yeast reconstituted NLRP3/ASC/caspase-1, beta-gal luminescence, 24 h | inhibition, % at 10 µM | 330,000 compounds, 0.39% hits | AID 2825, 2010;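 active means inhibition of 50% or more; inactive means inhibition below 50%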;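 further: plate controls were induced DMSO wells for no effect and uninduced yeast grown without galactose for full effect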
TIM10 inh: growth inhibitors of isogenic TIM10 control yeast, primary screen, counter-screen for tim10-1 yeast inhibitor project, luminescence, uHTS; S. cerevisiae TIM10 strain growth, BacTiter-Glo luminescence, 24 h; inhibition, % at 10 µM; 330,000 compounds, 1.4% hits; AID 463195, 2010;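 active means inhibition of 40% or more at the single tested concentration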;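 further: wild-type TIM10 isogenic control strain grown at permissive 25 °C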
tim10-1 inh: growth inhibitors of tim10-1 mutant yeast, primary screen, luminescence, uHTS; S. cerevisiae tim10-1 ts strain growth, BacTiter-Glo, 24 h; AID 463190, 2010; 330,000 compounds, 2.2% hits; inhibition, % at 20 µM;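 active means inhibition of at least 40%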;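 further: mutant grown at 25 °C; 0% = DMSO wells with yeast and 100% = wells holding no yeast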
tim10-1 confirm: growth inhibitors of tim10-1 mutant yeast, confirmation, single concentration, luminescence, S. cerevisiae. shares compounds with tim10-1 inh. 7,400 compounds, 56% hits. S. cerevisiae tim10-1 ts strain growth, BacTiter-Glo, 24 h. inhibition, % at 20 µM;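 active means inhibition of yeast growth at or above a set limit in either of two repeat tests at 20 µM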;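 further: tim10-1 mutant grown at permissive 25 °C to find synthetic lethal compounds; 0% = DMSO yeast wells and 100% = medium wells without yeast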
* marks the source's active call; other numbers are inactive results; . = no result shown. Only some compounds are listed: those with a hit (about 4% of all), similar ones and a draw of the others.

SMILES | tim23-1 inh | NALP1 yeast inh | NLRP3 yeast inh | TIM10 inh | tim10-1 inh | tim10-1 confirm
CCC1CCCCN1S(=O)(=O)c1ccc(C(=O)Nc2nnc(-c3cccs3)o2)cc1 (stereo not given) | 21.1 | 19.2 | 5.4 | 17.7 | 44.9* | 27.4
CCc1ccc(OCC(=O)N/N=C(\C)c2ccc3c(c2)OCCO3)cc1 | 44.2 | 40.7 | 37.7 | 13.4 | 23.5 | .
O=C(/C=C/c1c(Cl)nc2ccccn12)N1CCN(c2ccccc2F)CC1 | 41.0 | 6.3 | 26.9 | 32.0 | 45.5* | 36.2*
CC1(C)CC[C@]2(C(=O)O[C@@H]3OC(CO)[C@@H](O)[C@H](O)[C@H]3O)CC[C@]3(C)C(=CCC4[C@@]5(C)CC[C@H](O[C@@H]6OC(C(=O)O)[C@@H](O)[C@H](O)[C@H]6O)C(C)(C)C5CC[C@]43C)[C@@H]2C1 (stereo not given in full) | 27.7 | . | -18.9 | 0.6 | 40.2* | 22.4
c1ccn2cc(C34CC5CC(CC(C5)C3)C4)nc2c1 | 49.2 | -7.5 | 0.3 | 36.0 | 53.1* | 39.5*
Cc1cc(N2CCC(C(=O)NCC3CC3)CC2)nc(-c2ccccc2)n1 | 13.4 | 1.9 | 4.4 | 3.8 | 9.6 | .
O=[N+]([O-])c1cc(/C=N\O)ccc1Oc1ccc(F)cc1 | 41.6 | 9.8 | 10.2 | 14.7 | 46.4* | 20.4
Cc1cccc(-c2oc3ccc(-c4ccc5c(c4)OCO5)cc3c2/C=C/c2ccc(N)cc2)c1 | 12.8 | -4.3 | 6.0 | 11.7 | -1.9 | .
Cc1ccc(Nc2c(-c3ccco3)nc3nc(C)cc(C)n23)cc1 | 10.0 | 5.4 | 16.9 | 16.6 | 41.1* | 13.8
COc1c(OC(C)=O)ccc(/C=C/c2ccc3cccc(OC)c3n2)c1[N+](=O)[O-] | 42.8 | 24.5 | 16.9 | 13.1 | 41.2* | 27.7
CN(C(=O)c1ccc2c(c1)OCO2)C1CCS(=O)(=O)C1 (stereo not given) | -0.4 | . | 0.3 | -4.6 | -18.1 | .
CCn1c(COc2cccc3ccccc23)nnc1SCC(N)=O | -2.0 | 4.3 | -15.2 | -10.7 | 17.4 | .
Cc1cc2ncn(/N=C/c3ccc(-c4ccccc4)o3)c2cc1C | -10.1 | 14.4 | -1.9 | 30.2 | 46.5* | 16.7
CCOP(=O)(OCC)/C(C#N)=C/c1ccc(-c2ccc(F)cc2F)o1 | 33.6 | 9.2 | -2.7 | 8.8 | 47.1* | 31.9*
COC(=O)CCc1c(C)c(C(=O)c2cc(OC)c(OC)c(OC)c2)c2ccccn12 | 35.2 | 19.9 | -9.0 | 10.0 | 23.6 | .
O=C(Nc1nc(-c2ccco2)c(-c2ccco2)s1)c1c(F)cccc1Cl | 37.5 | . | 12.4 | 24.8 | 30.2 | .
COCCN1Cc2cccc(C(=O)Nc3cccnc3)c2C1=O | 8.6 | 14.4 | 9.0 | 11.4 | 25.2 | .
Cc1ccc(-c2nnn(CC(=O)Nc3ccccc3-c3ccccc3)n2)c(-n2cnnn2)c1 | . | -13.0 | . | . | . | .
O=C(CSCc1cc(=O)n2ccsc2n1)Nc1ccccc1 | 8.8 | 23.0 | 2.9 | 9.1 | 17.0 | .
Cc1nnc(N/N=C/c2cccc(OCc3ccc(Cl)c(Cl)c3)c2)n1N | 40.7 | 2.1 | 16.3 | 23.8 | 43.0* | 36.4*
CN(C)S(=O)(=O)c1ccc(N2CCCC2)c(C(=O)NCC2CCCO2)c1 (stereo not given) | -18.6 | . | 18.2 | 6.8 | -1.7 | .
Cc1c([N+](=O)[O-])c(C(=O)NC2CCCCC2)nn1C | 5.7 | 11.4 | 6.5 | 9.8 | -0.9 | .
CC1(C(=O)O)CCC(C(=O)NNC(=O)c2ccccc2O)C1(C)C (stereo not given) | 6.7 | 1.0 | -0.9 | -4.8 | 19.7 | .
Cc1ccc(C(=O)O/N=C(\c2ccccc2)c2cccnc2)cc1 | 15.1 | 29.2 | 17.4 | 1.3 | 41.9* | 36.0*
C#CCOCCOCCOCCNc1nc(N2CCN(C(=O)[C@H](CCCCN)n3cc([C@@H](N)CO)nn3)CC2)nc(N2CCN(C(=O)[C@H](Cc3cc4ccccc4[nH]3)n3cc([C@@H](N)CO)nn3)CC2)n1 | 10.7 | . | 24.8 | 6.8 | 1.6 | .
CC1CCN(c2nc(Cl)nc(Nc3ccc([N+](=O)[O-])cc3)n2)CC1 | 40.3 | 24.1 | 34.5 | 21.9 | 45.6* | 27.4
CC(C)OP(=O)(OC(C)C)C(O)c1ccc(N(C)C)cc1 (stereo not given) | -2.1 | -9.1 | 15.8 | 5.6 | -7.4 | .
CC(C)CC1Nc2ncnc(N3CCCCC3)c2N(Cc2ccc(Br)cc2)C1=O (stereo not given) | 37.1 | . | 0.9 | 37.9 | 40.8* | 32.2*
COc1ccc(/C=C2\CCC(C3CCCC3)C2=O)cc1Cn1cccn1 (stereo not given) | 31.5 | 18.2 | 27.0 | 18.1 | 26.1 | .
